Only some compounds are listed: those with a hit (about 1.4% of all), similar ones and a draw of the others.
Giardia FBPA inh – blocks Giardia fructose-bisphosphate aldolase activity. Potency, µM (titrated, usually from 59.6 µM), for the others: top-dose activity, negative = inhibition, hits mostly inhibitors. purified Giardia FBPA. actives 0.71% (n = 290,000). AID 2451; note: nearly all actives have a fitted effect of over 55% in size
Target sequence (A8B2U2 whole entry, looked up): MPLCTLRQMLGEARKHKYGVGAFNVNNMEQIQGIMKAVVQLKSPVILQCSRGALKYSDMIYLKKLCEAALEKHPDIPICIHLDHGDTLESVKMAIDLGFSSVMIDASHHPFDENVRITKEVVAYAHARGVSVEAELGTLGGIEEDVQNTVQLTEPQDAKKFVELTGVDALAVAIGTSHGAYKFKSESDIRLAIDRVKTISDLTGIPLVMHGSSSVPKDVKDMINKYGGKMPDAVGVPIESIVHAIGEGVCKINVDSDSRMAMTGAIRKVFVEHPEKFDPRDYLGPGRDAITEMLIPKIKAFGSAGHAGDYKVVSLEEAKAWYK
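40 nM FBPA preincubated 10 min at RT with compound (up to 57.5 uM final), then substrate plus GAPDH/TPI/NAD/arsenate coupling and diaphorase/resazurin added. Fluorescence read after 20 min at RT, 525/598 nm.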
LmPK inhibitor – blocks Leishmania mexicana pyruvate kinase activity; Q27686; purified LmPK, Kinase-Glo ATP luminescence, 1 h; Potency, µM (top dose mostly 57.5 µM), inactives show top-dose activity change, negative = inhibition, actives largely listed as inhibitors; actives 0.37% (n = 290,000)
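Purified LmPK (0.1 nM) with 0.5 mM PEP and 0.1 mM ADP in imidazole buffer pH 7.2 with MgCl2/KCl, 1 h at room temperature. ATP formed was read by luciferase luminescence and normalized to no-enzyme and uninhibited controls.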
AmpC inh no detg – inhibitors of E. coli AmpC beta-lactamase without detergent. P00811. AmpC nitrocefin hydrolysis, absorbance 480 nm, 0.0001% Triton. Potency, µM (top dose mostly 57.1 µM), inactives show top-dose activity change, negative = inhibition, hits mostly inhibitors. actives 0.52% (n = 330,000);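 note: plate controls were no compound for no effect and no enzyme for full effect; nearly all actives have a fitted effect of over 20% in size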
Target sequence (P00811 whole entry, looked up): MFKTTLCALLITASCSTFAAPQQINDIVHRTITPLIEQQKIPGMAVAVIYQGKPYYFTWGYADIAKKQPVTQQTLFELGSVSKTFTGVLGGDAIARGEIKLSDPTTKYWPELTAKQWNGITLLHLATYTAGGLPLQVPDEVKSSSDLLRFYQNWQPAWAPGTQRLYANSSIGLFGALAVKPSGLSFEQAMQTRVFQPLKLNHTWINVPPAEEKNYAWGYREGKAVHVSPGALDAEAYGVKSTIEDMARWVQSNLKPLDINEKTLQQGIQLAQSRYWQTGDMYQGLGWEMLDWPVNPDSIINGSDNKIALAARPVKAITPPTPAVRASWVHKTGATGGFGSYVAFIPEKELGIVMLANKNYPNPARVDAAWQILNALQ
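AmpC (5.3 nM in the dispensed reagent) in 20 mM phosphate pH 7.0 with 0.01% (detergent screen) or 0.0001% Triton X-100 was preincubated with compounds for 15 min at room temperature. Nitrocefin was then added from an 800 uM solution, and hydrolysis was followed at 480 nm.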
RE007 growth inh – less growth of the S. pombe RE007 Vpr strain; AID 651644; S. pombe RE007 Vpr strain, BacTiter-Glo ATP luminescence, 24 h; Potency, µM (titrated, usually from 92.2 µM), inactives show at the top dose activity change, negative = less growth, hits mostly inhibitors; actives 0.21% (n = 360,000); active = well fitted falling curve with a large enough effect; inconclusive = small, poorly fitted or top-dose-only effect; inactive = no such curve, though single readings can be large or run the other way; note: nearly all actives have a fitted effect of over 50% in size
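Fission yeast RE007 carrying one integrated HIV-1 vpr copy, seeded at OD 0.01 in PMG+AL medium with 23 nL pinned compound. Grown 24 h at 30 degrees; viability read by BacTiter-Glo luminescence after 5 min.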
Tb PYK inh – T. brucei pyruvate kinase inhibition; actives 0.12% (n = 410,000); Q57TT1; Potency, µM (doses to about 76.8 µM), for inactives: at the highest dose activity, negative = inhibition, actives largely listed as inhibitors; AID 624173; TbPYK enzyme, Kinase-Glo Plus ATP luminescence, 45 min; note: nearly all actives have a fitted effect of over 50% in size
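Glycolytic pyruvate kinase of T. brucei was incubated with substrate, test compound and 130 uM ADP for 45 minutes at room temperature. Luminescent Kinase-Glo Plus signal was measured after 10 minutes.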
AmpC inh detg – AmpC beta-lactamase inhibition with detergent present; AmpC hydrolysis of nitrocefin, absorbance 480 nm, 0.01% Triton; P00811; AID 485294; Potency, µM (top dose mostly 114 µM), without a hit: at the top dose activity change, negative = inhibition, usual class: inhibitors; actives 0.041% (n = 370,000);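 note: 0% = no-compound wells and -100% = no-enzyme wells; nearly all actives have a fitted effect of over 25% in size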
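20 mM phosphate pH 7.0 + 0.01% (detergent screen) or 0.0001% Triton X-100; 5.3 nM AmpC reagent; cpd preinc 15 min RT; nitrocefin (800 uM stock) to start; A480 q20 s × 4 min; Activity was normalised to no-enzyme and no-compound control wells.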
* hit, by the source's call; [ ] = dose if it differs, or a comment. Unless noted, calls come from the whole dose curve; as a rule, active = well fitted curve in the direction sought with a large enough effect; inconclusive = small, poorly fitted or top-dose-only effect, or another doubt; inactive = no such curve, though single readings can be large; an effect the other way counts as inactive or inconclusive. Unless noted, % is set by controls: 0 for no effect and ±100 for the full control effect; potency is the fitted concentration of half-maximal effect.

How did CCNS(=O)(=O)c1ccc(NC(=O)Nc2cc(C)ccc2OC)cc1 do in these assays?
Giardia FBPA inh: -8%; LmPK inhibitor: 0%; AmpC inh no detg: 11µM*; RE007 growth inh: -2%; Tb PYK inh: 4%; AmpC inh detg: 2%

How did CCCc1cc(C(=O)Nc2cccc(Cl)c2)no1 do in these assays?
Giardia FBPA inh: 2%; LmPK inhibitor: 22µM*; AmpC inh no detg: -13%; RE007 growth inh: inconclusive; Tb PYK inh: -10%; AmpC inh detg: -13%

How did CC(/C=N/NC(=O)c1ccc(CN2c3cccc4cccc(c34)S2(=O)=O)cc1)c1ccccc1 (stereo not drawn) do in these assays?
Giardia FBPA inh: -1%; LmPK inhibitor: -2%; AmpC inh no detg: -42%; RE007 growth inh: 4%; Tb PYK inh: -12%; AmpC inh detg: -5%

What do the screens show for `CCc1ccc(OCC(=O)N(Cc2ccco2)Cc2ccccc2Cl)cc1`?
Tb PYK inh: -9%; AmpC inh detg: 23%

How did c1ccc(-c2ccc(-n3ccnc3)cc2)cc1 do in these assays?
Giardia FBPA inh: -6%; LmPK inhibitor: -6%; AmpC inh no detg: -7%; RE007 growth inh: 28µM*; Tb PYK inh: -7%; AmpC inh detg: inconclusive

What do the screens show for `CCOC(=O)c1c(S(=O)(=O)N2CCC(C(=O)N3CCN(c4cccc(C)c4C)CC3)CC2)c(C)n(C)c1C`?
Tb PYK inh: -8%; AmpC inh detg: -8%

What do the screens show for `O=C(CCCN1CCOCC1)c1ccc2c(c1)OCCO2`?
Giardia FBPA inh: 0%; LmPK inhibitor: -4%; AmpC inh no detg: -6%; RE007 growth inh: 1%; Tb PYK inh: 2%; AmpC inh detg: 2%

Results for Cc1ccc(C)c(NNC(=O)C(=O)NNc2cc(C)ccc2C)c1 ?
Giardia FBPA inh: -8%; LmPK inhibitor: 8%; AmpC inh no detg: -33%; RE007 growth inh: 16%; Tb PYK inh: 0%; AmpC inh detg: 8%

How did COc1cc(NC(=S)NC(C)(C)C)c(OC)cc1Cl do in these assays?
Giardia FBPA inh: -5%; LmPK inhibitor: 0%; AmpC inh no detg: -18%; RE007 growth inh: -14%; Tb PYK inh: 9%; AmpC inh detg: -11%

Results for O=C(O)CC1(CC(=O)N2CCOCC2)CCCC1 ?
Giardia FBPA inh: -7%; LmPK inhibitor: -6%; AmpC inh no detg: -52%; RE007 growth inh: -14%; Tb PYK inh: -3%; AmpC inh detg: 35µM*

What do the screens show for `CNC(=O)c1nnsc1S(=O)c1ccc(Cl)cc1` (stereo not drawn)?
Giardia FBPA inh: -17%; LmPK inhibitor: -3%; AmpC inh no detg: -41%; RE007 growth inh: 35µM*; Tb PYK inh: -15%; AmpC inh detg: inconclusive

What do the screens show for `CCc1cnc2c(c1SC(C(C)=O)C(=O)N(C)C)c(=O)n(C)c(=O)n2C` (stereo not drawn)?
Tb PYK inh: 14µM*; AmpC inh detg: 3%

What do the screens show for `CS(=O)(=O)Nc1ccc(C2=NN(C(=O)C3CCCCC3)C(c3cccs3)C2)cc1` (stereo not drawn)?
Giardia FBPA inh: -2%; LmPK inhibitor: 0%; AmpC inh no detg: 7.1µM*; RE007 growth inh: 22%; Tb PYK inh: -3%; AmpC inh detg: -15%

How did CCOc1ccc(N2C(=O)CC(N3CCN(c4ccccc4OC)CC3)C2=O)cc1 (stereo not drawn) do in these assays?
Giardia FBPA inh: -2%; LmPK inhibitor: 3%; AmpC inh no detg: 106%; RE007 growth inh: 28µM*; Tb PYK inh: -3%; AmpC inh detg: -9%

How did CCC(Sc1nc(-c2ccccc2)[nH]c1S(=O)(=O)c1ccc(C)cc1)C(=O)O (stereo not drawn) do in these assays?
Tb PYK inh: inconclusive; AmpC inh detg: 11%

How did CCc1ccn2cc(-c3ccc4c(c3)OCO4)nc2c1 do in these assays?
Giardia FBPA inh: inconclusive; LmPK inhibitor: 14µM*; AmpC inh no detg: -19%; RE007 growth inh: inconclusive; Tb PYK inh: inconclusive; AmpC inh detg: -7%

How did Cc1ccc2nc(SCCCCOc3ccccc3)[nH]c2c1 do in these assays?
Giardia FBPA inh: -10%; LmPK inhibitor: 1%; AmpC inh no detg: -30%; RE007 growth inh: 56µM*; Tb PYK inh: 1%; AmpC inh detg: 6%

How did CC1CCN(C(=O)CSc2nnc(Cc3cccn3C)n2-c2ccc(F)cc2)CC1 do in these assays?
Giardia FBPA inh: 3%; LmPK inhibitor: 5%; AmpC inh no detg: 6.3µM*; RE007 growth inh: -15%; Tb PYK inh: -8%; AmpC inh detg: inconclusive

Results for CCOC(=O)C1CCN(c2ccc(Cl)nn2)CC1 ?
Giardia FBPA inh: 6%; LmPK inhibitor: 0%[11.5 µM]; AmpC inh no detg: -13%; RE007 growth inh: -3%; Tb PYK inh: 5%; AmpC inh detg: 1%

How did CCCCCCC#Cc1cncc(C(=O)NNC(=O)Nc2cc(Cl)cc(Cl)c2)c1 do in these assays?
Giardia FBPA inh: 8%; LmPK inhibitor: 5%; AmpC inh no detg: 16µM*; RE007 growth inh: -14%; Tb PYK inh: -12%; AmpC inh detg: 5%

What do the screens show for `O=C1c2ccccc2C(=O)N1CCCC[C@]12Cc3ccccc3C(O1)c1c(c3ccccc3oc1=O)O2`?
Giardia FBPA inh: 18%[12.9 µM]; LmPK inhibitor: 2%[11.5 µM]; AmpC inh no detg: 2.8µM*; AmpC inh detg: inconclusive

What do the screens show for `CCc1ccc(/C=N/NC(=O)c2c[nH]c3ccccc23)s1`?
Giardia FBPA inh: -2%; LmPK inhibitor: -2%; AmpC inh no detg: 22µM*; RE007 growth inh: 5%; Tb PYK inh: 1%; AmpC inh detg: -1%

Results for S=C(Nc1ccc(Cl)c(Cl)c1)NC1CCCCC1 ?
Giardia FBPA inh: 10%; LmPK inhibitor: 2%; AmpC inh no detg: -31%; RE007 growth inh: 9%; Tb PYK inh: 8%; AmpC inh detg: -3%

How did Cc1ccc(/C=N/n2c(-c3ccccc3)csc2=S)cc1 do in these assays?
Tb PYK inh: -8%

Results for Cc1[nH][nH]c(=O)c1C(c1ccc(Br)cc1)c1c(C)[nH][nH]c1=O ?
Giardia FBPA inh: -23%; LmPK inhibitor: 1%; AmpC inh no detg: -33%; RE007 growth inh: 1%; Tb PYK inh: -2%; AmpC inh detg: 5%

How did COC(=O)c1ccc2nc(-c3ccco3)c(Cc3ccc(OC)cc3C)n2c1 do in these assays?
RE007 growth inh: -3%; Tb PYK inh: 14µM*

How did Cc1ccc(NCc2n[nH]c(=S)n2-c2ccccc2)cc1 do in these assays?
Giardia FBPA inh: -2%; LmPK inhibitor: 2%; AmpC inh no detg: -16%; RE007 growth inh: 6%; Tb PYK inh: 2.8µM*; AmpC inh detg: 1%

What do the screens show for `O=[N+]([O-])c1ccc(N/N=C/c2cccc(O)c2O)c(S(=O)(=O)N2CCOCC2)c1`?
Giardia FBPA inh: inconclusive; LmPK inhibitor: 5%; AmpC inh no detg: 11µM*; RE007 growth inh: 10%; Tb PYK inh: -3%; AmpC inh detg: -1%

Source: PubChem
